According to PubChem BioAssay AID463205 (Broad Institute, 2010):
Out of some 2,400 compounds screened, about 20 (0.8%) were called active. The full list was thinned out, with actives kept by preference. Values without a mark were called inactive.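 How the source made its calls: active means AC50 no more than ten times the highest tested concentration, or full inhibition at every dose giving a flat fit (cut at about 30 µM in these data); inconclusive means flat fit with activity between 30% and 70%, or poor-quality invalid fit; inactive means AC50 more than ten times the top tested dose.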

Experiment: luciferase-based ADP detection interference – biochemical, luminescence, cell-free, homogeneous, artefact control for GSK-3a inhibitor project, dose response (AID 463205);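 further: kinase-free counter-screen against the ADP-Glo detection reagents only; potency is for inhibitors that reduce the luminescence signal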
Conditions: Cell-free ADP-Glo detection reagents, 5 uM ADP
For COc1cccc(/C=N/n2nnnc2N)c1OCC#N, the AC50 was over 30 µM. Cc1cccc2c(N=Nc3ccccc3)c(O)[nH]c12 showed an AC50 of over 30 µM. CCN1CCN(c2nc(Nc3cccc(F)c3)nc(N)c2[N+](=O)[O-])CC1 gave an AC50 of over 30 µM. Compound CC(=O)Nc1ccc(C2(c3ccc(NC(C)=O)cc3)NC(=O)c3ccccc32)cc1 has an AC50 of over 30 µM. With O=C(c1ccc(Cn2cnnn2)cc1)N1CCCC(Nc2ccc(F)cc2)C1 (stereo not drawn) the AC50 was over 30 µM. For O=C(CSc1ccccn1)Nc1nc2ccc(Br)cc2s1, the AC50 was over 30 µM. Work on O=C(CSc1nnc(-c2ccncc2)s1)Nc1ccccc1 yielded an AC50 of over 30 µM. Compound C=CCSc1ncnc2c1oc1nc3c(cc12)COC(C)(C)C3 has an AC50 of over 30 µM. Cc1nc2c(C)cccn2c1/C(O)=C1\C(=O)C(=O)N(CCN2CCOCC2)C1c1cccs1 (stereo not drawn) showed an AC50 of over 30 µM. CC(C)c1cc(C(N)=O)c(NC(=O)C2CCC2)s1 gave an AC50 of over 30 µM. COc1ccc(C2C3(C#N)C(N)=NC(OC)(OC)C23C#N)cc1 (stereo not drawn) gave an AC50 of over 30 µM. Work on C/C(=N\NC(=O)c1nnn(-c2nonc2N)c1-c1ccccc1)c1cccnc1 yielded an AC50 of over 30 µM. Work on COc1ccccc1OCC(=O)Nc1sc2c(c1C(N)=O)CCC2 yielded an AC50 of over 30 µM. C#CCOCCOCCOCCNc1nc(N2CCN(C(=O)CCCCCCCCCCNC(=O)[C@H]([C@@H](C)CC)n3cc(CCCCCN)nn3)CC2)nc(N2CCN(C(=O)CCCCCCCCCCNC(=O)[C@H](CO)n3cc(CCCCCN)nn3)CC2)n1 gave an AC50 of over 30 µM. With Nc1nc2n(n1)C(c1ccc(F)cc1)CC(c1ccc(F)cc1)N2 (stereo not drawn) the AC50 was over 30 µM. For C=CC(=O)Nc1sc2c(c1C(N)=O)CCCC2, the AC50 was over 30 µM. In the case of CC(=O)Nc1cccc(-c2csc(Nc3ccc(C)cn3)n2)c1, the AC50 was over 30 µM. CCCOc1ccccc1NC(=O)Nc1ccccc1Cl showed an AC50 of over 30 µM. For CCOc1ccc2ccccc2c1/C=N/n1cncn1, the AC50 was over 30 µM. In the case of CC(C)c1c(C(=O)N/N=C/c2ccncc2)nnn1-c1nonc1N, the AC50 was over 30 µM. CCN1CCN(c2nc(Nc3cccc(OC)c3)nc(N)c2[N+](=O)[O-])CC1 gave an AC50 of over 30 µM. Compound Nc1nc(-c2ccccc2)nc(-c2ccccc2O)n1 has an AC50 of over 30 µM. Work on COc1ccc(CCn2cnc(=O)c(C#N)c2C)cc1OC yielded an AC50 of over 30 µM. Work on CC(/C=N/NC(=O)CSc1nc2ccccc2n1C)=C\c1ccco1 yielded an AC50 of over 30 µM. With Clc1cccc(/C=N/Nc2ncnc3ccccc23)c1 the AC50 was over 30 µM. Compound Cc1ccc(C)c(N2CC(C(=O)Nc3nccs3)CC2=O)c1 (stereo not drawn) has an AC50 of over 30 µM. Work on COc1ccc(/C=C2\Oc3cc(OCC(=O)N4CC(O)C[C@H]4C(=O)O)ccc3C2=O)c(OC)c1OC (stereo partly drawn) yielded an AC50 of over 30 µM. In the case of CCC(C)Nc1nc(N)c([N+](=O)[O-])c(N2CCCCCC2)n1 (stereo not drawn), the AC50 was over 30 µM. For COc1ccccc1NC(=O)CSc1nnc(-c2ccccc2)o1, the AC50 was over 30 µM. Compound Nc1nonc1-n1nnc(C(=O)N/N=C/c2ccc(Cl)cc2Cl)c1CN1CCOCC1 has an AC50 of over 30 µM. With Cc1ccc(-c2nc3n(n2)Cc2ccccc2-3)cc1 the AC50 was over 30 µM. Compound CC(=O)Nc1ccc(Nc2ncnc(N)c2[N+](=O)[O-])cc1 has an AC50 of over 30 µM. Cc1nc(N2CCOCC2)nc(N2CCCCC2)c1[N+](=O)[O-] gave an AC50 of over 30 µM. For O=C(Nc1cccc(O)c1)c1ccc([N+](=O)[O-])cc1Cl, the AC50 was over 30 µM. Compound CNC(=O)c1ccc(NC(=O)C2CCN(c3ncnc4sc(C)c(C)c34)CC2)cc1 has an AC50 of over 30 µM. Compound CS(=O)(=O)Nc1ccc(-c2cc(/C=C3\SC(N)=NC3=O)c[nH]c2=O)cc1 has an AC50 of over 30 µM. Cc1ccc(OCC(=O)N2CCN(c3nnc(-c4ccccc4)c4ccccc34)CC2)cc1 gave an AC50 of over 30 µM. Work on Cc1cc(C)c2[nH]c(O)c(N=Nc3ccc(C(=O)O)cc3)c2c1 yielded an AC50 of over 30 µM. With Cc1ccc(C(=O)O/N=C(\N)c2cccc([N+](=O)[O-])c2)cc1 the AC50 was over 30 µM. Compound CCCNC(=O)NC(C(=O)OC)C12CC3CC(CC(C3)C1)C2 (stereo not drawn) has an AC50 of over 30 µM. Work on N#CC1=C(SCc2ccccc2)NC(=O)CC1c1ccco1 (stereo not drawn) yielded an AC50 of over 30 µM. COc1c2ccccc2nc2ccccc12 gave an AC50 of over 30 µM. With COc1ccc(-c2nnc(SCC(=O)Nc3ccccc3OC)o2)cc1 the AC50 was over 30 µM. In the case of Cn1c(N=Nc2ccccc2)nc2ccccc21, the AC50 was 27.9 µM (active). For COc1ccc(/C=C/c2nc3ccccc3n2C)cc1, the AC50 was 14.3 µM (active). Compound Nc1ncnc2c1ncn2[C@@H]1O[C@H](COS(=O)(=O)O)[C@@H](O)[C@H]1O has an AC50 of over 30 µM. O=C(c1ccccc1)c1cnc(Nc2ccccc2Cl)s1 gave an AC50 of over 30 µM. For C[n+]1cccc(C2C(C#N)=C(N)Oc3c2ccc2ccccc32)c1 (stereo not drawn), the AC50 was over 30 µM. For CCCCCCCCCCCCCCCC[N+](C)(C)CC, the AC50 was over 30 µM. Work on O=S(=O)(c1cccc(NC(=S)NCc2ccco2)c1)N1CCOCC1 yielded an AC50 of over 30 µM. Compound CCOC(=O)c1[nH]c2c(c1C)C(=O)CC(c1ccc(OC)c(OC)c1)C2 (stereo not drawn) has an AC50 of over 30 µM. COc1ccccc1NC(=O)Nc1ccccc1Br gave an AC50 of over 30 µM. COc1cc(/C=N/NC(=O)c2cccc(C(=O)N/N=C/c3ccc(O)c(OC)c3)n2)ccc1O gave an AC50 of over 30 µM.
